SMILES strings stand for the structures. The source made the active and inactive calls.

The nature of test [1]: anti-His antibody binders, primary screen, artefact control for SMM control protein annotation, biochemical, small-molecule microarray, 635 nm fluorescence (AID 1128).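 Also: score merges feature fluorescence with signal-to-noise for each printed compound spot.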 The settings on record: anti-His Alexa647 antibody binding, higher = more signal.
Test [2] relates to Human papillomavirus type 1a E7 protein (residues 1-88). The test can be described thus: HPV1a E7 small-molecule binders, primary screen, biochemical, small-molecule microarray, residues 1-88, 635 nm (AID 1129). The note with it: small-molecule microarray binding, fluorescence 635 nm; higher = more signal.
The target in test [3] is Focal adhesion kinase 1 (Homo sapiens) (UniProt Q05397). In words: small-molecule microarray binders of FAK, primary screen, biochemical, 635/667 nm fluorescence, BSA, DTT (AID 1130).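 Also: composite of spot emission at 667 nm and signal to noise over triplicate slides.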 The note with it: PTK2 binding, 635 nm fluorescence, higher = more signal.
Sequence of Focal adhesion kinase 1 (Homo sapiens) (Q05397 whole entry, looked up): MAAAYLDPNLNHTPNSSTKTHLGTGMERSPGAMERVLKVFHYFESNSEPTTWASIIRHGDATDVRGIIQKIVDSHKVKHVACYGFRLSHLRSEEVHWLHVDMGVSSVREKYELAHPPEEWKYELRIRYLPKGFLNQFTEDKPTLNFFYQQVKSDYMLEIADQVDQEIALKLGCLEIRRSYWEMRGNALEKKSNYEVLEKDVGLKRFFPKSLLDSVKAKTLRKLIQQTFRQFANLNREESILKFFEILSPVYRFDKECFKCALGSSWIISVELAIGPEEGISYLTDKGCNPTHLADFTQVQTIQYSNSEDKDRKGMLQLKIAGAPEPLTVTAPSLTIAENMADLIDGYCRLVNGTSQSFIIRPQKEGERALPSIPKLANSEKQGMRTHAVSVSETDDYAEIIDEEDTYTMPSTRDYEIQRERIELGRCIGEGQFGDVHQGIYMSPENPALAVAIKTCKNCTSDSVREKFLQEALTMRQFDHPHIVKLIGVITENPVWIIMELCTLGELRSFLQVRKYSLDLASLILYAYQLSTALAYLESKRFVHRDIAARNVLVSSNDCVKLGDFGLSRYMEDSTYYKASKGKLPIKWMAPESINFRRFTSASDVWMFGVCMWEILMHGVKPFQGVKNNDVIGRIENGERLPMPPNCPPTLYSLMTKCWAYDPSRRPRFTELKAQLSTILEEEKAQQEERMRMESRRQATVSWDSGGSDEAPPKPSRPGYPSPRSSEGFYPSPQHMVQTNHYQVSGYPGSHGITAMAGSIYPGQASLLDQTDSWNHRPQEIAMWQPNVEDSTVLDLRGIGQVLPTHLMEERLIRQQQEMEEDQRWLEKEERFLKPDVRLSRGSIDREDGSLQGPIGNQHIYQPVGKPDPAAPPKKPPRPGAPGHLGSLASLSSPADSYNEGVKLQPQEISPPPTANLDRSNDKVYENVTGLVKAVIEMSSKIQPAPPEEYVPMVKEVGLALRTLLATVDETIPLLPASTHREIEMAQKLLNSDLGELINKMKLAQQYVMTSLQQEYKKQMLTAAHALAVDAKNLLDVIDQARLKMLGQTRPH
Test [4] has as its system Fibrinogen (Alexa647-labelled). The test can be described thus: fibrinogen binders on compound microarrays, profiling panel, artefact control for SMM control-protein annotation, biochemical, small-molecule microarray, 635/667 nm fluorescence (AID 1131).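 Also: z-score merges 667 nm fluorescence with per-spot signal-to-noise over triplicate slides.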 The note with it: fibrinogen-A647 binding fluorescence, higher = more signal.
Test [5] concerns the target Follistatin (Homo sapiens) (UniProt P19883). In words: follistatin binders on small-molecule microarrays, primary screen, biochemical, small-molecule microarray, 635/667 nm fluorescence (AID 1132). The note with it: FST binding, 635 nm fluorescence, higher = more signal.
Test [6] has as its target Fibroblast growth factor 2 (Homo sapiens) (UniProt P09038). In words: FGF2 binders on small-molecule microarrays, primary screen, biochemical, small-molecule microarray, 635/667 nm fluorescence (AID 1133). The settings on record: small-molecule microarray binding, FGF2, fluorescence 635/667; higher = more signal.
The nature of test [7]: mitochondrial membrane potential change in A549 cells, profiling panel, cell-based, JC-1 fluorescence, basal, 24 h, 100 nL (AID 1138).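 Also: A549 lung adenocarcinoma cells under basal conditions with no added stimulus; test concentration not given here.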 The note with it: higher = more signal.
The subject of the next test is Lefty1. In words: Lefty1 binders on small-molecule microarrays, primary screen, biochemical, small-molecule microarray, 635/667 nm fluorescence (AID 1139). The note with it: small-molecule microarray binding, fluorescence 635/667; higher = more signal.
Test [8] concerns wheat germ agglutinin (Triticum aestivum), Alexa647-labelled. In words: wheat germ agglutinin binders on compound microarrays, profiling panel, artefact control for SMM control-protein annotation, biochemical, small-molecule microarray, 635/667 nm fluorescence (AID 1140).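 Also: score merges 667 nm feature emission with signal to noise over triplicate slides.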 The note with it: WGA-A647 binding, 635 nm fluorescence, higher = more signal.
Test [9] deals with Luciferin 4-monooxygenase (Photinus pyralis) (UniProt P08659). The test can be described thus: firefly luciferase enzyme inhibitors, primary screen, biochemical, luminescence, purified enzyme, 2006 set (AID 1141).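 Also: cell-free assay with purified firefly luciferase at 100 ng per well in PBS; test concentration not given here.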 The note with it: SteadyGlo luminescence, 30 min, higher = more signal, called active from +8 up or from −8 down.
Sequence of Luciferin 4-monooxygenase (Photinus pyralis) (P08659 whole entry, looked up): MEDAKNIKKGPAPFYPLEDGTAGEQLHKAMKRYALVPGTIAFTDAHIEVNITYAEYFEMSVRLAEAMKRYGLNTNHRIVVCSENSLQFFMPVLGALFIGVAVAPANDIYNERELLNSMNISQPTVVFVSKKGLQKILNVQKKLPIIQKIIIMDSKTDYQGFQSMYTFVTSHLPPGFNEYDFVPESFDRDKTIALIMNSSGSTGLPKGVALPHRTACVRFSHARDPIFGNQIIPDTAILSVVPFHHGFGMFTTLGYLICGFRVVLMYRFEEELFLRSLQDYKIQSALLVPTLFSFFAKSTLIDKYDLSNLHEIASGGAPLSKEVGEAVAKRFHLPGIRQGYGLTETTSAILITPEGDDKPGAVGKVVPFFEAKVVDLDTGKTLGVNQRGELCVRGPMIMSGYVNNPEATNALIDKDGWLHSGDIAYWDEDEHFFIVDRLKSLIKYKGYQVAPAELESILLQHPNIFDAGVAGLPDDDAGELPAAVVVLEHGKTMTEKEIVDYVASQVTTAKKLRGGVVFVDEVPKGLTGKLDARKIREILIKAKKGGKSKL

Sequence of Follistatin (Homo sapiens) (P19883 whole entry, looked up): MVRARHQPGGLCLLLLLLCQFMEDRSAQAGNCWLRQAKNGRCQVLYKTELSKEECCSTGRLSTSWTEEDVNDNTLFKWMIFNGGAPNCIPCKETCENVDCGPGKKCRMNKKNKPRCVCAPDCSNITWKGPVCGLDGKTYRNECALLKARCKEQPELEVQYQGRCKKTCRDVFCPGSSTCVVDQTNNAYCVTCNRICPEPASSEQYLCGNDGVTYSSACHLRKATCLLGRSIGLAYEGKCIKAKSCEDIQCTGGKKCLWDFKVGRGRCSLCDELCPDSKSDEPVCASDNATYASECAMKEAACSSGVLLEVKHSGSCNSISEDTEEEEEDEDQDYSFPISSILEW
Sequence of Fibroblast growth factor 2 (Homo sapiens) (P09038 whole entry, looked up): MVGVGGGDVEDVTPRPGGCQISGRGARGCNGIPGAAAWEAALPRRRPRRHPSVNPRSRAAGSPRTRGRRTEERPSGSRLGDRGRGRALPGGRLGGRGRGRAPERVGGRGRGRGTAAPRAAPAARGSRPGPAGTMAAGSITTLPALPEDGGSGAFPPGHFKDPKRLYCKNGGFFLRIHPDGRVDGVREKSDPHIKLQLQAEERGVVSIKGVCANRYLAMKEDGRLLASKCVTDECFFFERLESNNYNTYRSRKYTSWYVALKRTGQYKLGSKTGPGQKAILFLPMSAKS

As for `COc1cc(CO)cc(I)c1O[C@H]1C=C(C(=O)NCCO)C[C@@H]2O[C@H]12`, the composite z-score in test [1] is 0.426; in [2], 1.22; in [3], 0.572; in [4] it was 0.4; in test [5], 1.52; in [6], 2.13. The figures for the composite z-score (with Lefty1; in test [8]) were 1.37 and 0.308, respectively. In addition, the z-score is -0.976 in test [7] and 0.847 (inactive) in test [9].

As to `NC(=O)N1C(=O)C2C(C1=O)C1C=C(CCCO)C2C(C2CC2)N1Cc1sc2ccccc2c1Cl` (stereo not given), the composite z-score turned out to be 2.4 in [1]; 0.802 in [2]; 0.284 in test [3]; 0.795 in test [4]; 0.539 in test [5]; 0.983 in test [6]. In addition, the composite z-score with Lefty1 amounted to 0.587; in test [8], 0.661. In addition, the z-score in [7] is 0.898; in test [9], -2.2 (inactive).

As to `COCCOC(=O)N1C(=O)[C@@]2(c3cc(C#CC4(O)CCCCCC4)ccc31)[C@H](c1ccc(O)cc1)N1[C@H](c3ccccc3)[C@H](c3ccccc3)OC(=O)[C@H]1[C@@H]2C(=O)N1CCCCCCC1`, the composite z-score is 1.01 in test [1]; 1.19 in test [2]; 0.817 in test [3]; 0.605 in test [4]; 1.39 in [5]; 0.608 in test [6]. Besides, the composite z-score worked out at 0.851 in the test with Lefty1 and 0.907 in test [8]. The results for the z-score in test [7] and in [9] were 0.7 and -0.552 (inactive), respectively.

`[N-]=[N+]=Nc1ccccc1C[C@]1(C(=O)N2CCOCC2)N=C(c2ccc(OCCCO)cc2)O[C@H]1c1ccccc1N=[N+]=[N-]`: the composite z-score was 2.37 in test [1]; 1.19 in test [2]; 1.08 in test [3]; 0.96 in test [4]; 1.41 in test [5]; 1.79 in [6]. Besides, the composite z-score in the test on Lefty1 came out at 1.41; in test [8], 0.97. Further, the z-score in [7] was 0.268; in test [9], -4.36 (inactive).

As to `CCOc1cc(C(O)C2C=CC3C(=O)N(c4ccccc4)C(=O)C3N2Nc2ccccc2F)ccc1O` (stereo not given), the composite z-score in test [1] was 0.532; in test [2], 0.316; in test [3] it was -0.0063; in test [4], -0.428; in test [5], 0.106; in test [6], -0.107. In addition, the composite z-score in the test on Lefty1 is -0.541; in test [8], 0.886. For the same molecule, the z-score in test [7] is -0.638; in test [9], -1.38 (inactive).

As for `O=C1c2ccccc2[C@@]2(Cc3ccccc3N(Cc3ccccc3)C2=O)[C@H](c2ccc(CO)cc2)N1Cc1ccccc1Cl`, the composite z-score was -0.743 in test [1]; -1.14 in test [2]; -0.0858 in [3]; -1.2 in test [4]; -0.465 in test [5]; -0.395 in test [6]. In addition, the composite z-score in the test on Lefty1 was -0.0772; in test [8], -0.45. In addition, the z-score in [7] was -0.00887; in test [9], 1.3 (inactive).

Turning to `C=CCN1C(=O)[C@@]2(O[C@@H](CCn3cc([C@H](O)c4ccccc4)nn3)[C@H]([Si](C)(C)c3ccc(OC)cc3)[C@H]2C)c2cc(N3C(=O)c4cccc5cccc3c45)ccc21`, the composite z-score in test [1] was 0.338; in test [2], -0.526; in test [3], -0.204; in [4] it was -0.295; in test [5] it was -0.638; in test [6], -0.722. Besides, the composite z-score in the test with Lefty1 was -0.475; in test [8], -0.22. Besides, the z-score is 1.36 in [7] and -0.0152 (inactive) in test [9].

On to `CCCC=C(CCC)[C@@H](NC(=O)c1ccc(C(F)(F)F)cc1)c1ccc(C(F)(F)F)cc1`, for which the composite z-score in test [1] is 0.549; in [2] it was 1.23; in test [3] it was 0.156; in test [4], 1; in test [5] it was 0.384; in test [6] it was -0.635. The composite z-score in the test with Lefty1 was found to be 0.131; in [8], 1.38. The figures for the z-score in test [7] and in test [9] were 2.65 and 2.29 (inactive), respectively.

Turning to `COCC(=C=CC[C@H](O)c1ccccc1OCCO)C[C@H](O)COCc1ccccc1`, the composite z-score in test [1] was 2.34; in test [2] it was 1.19; in test [3], 0.516; in [4], 0.272; in [5] it was 0.792; in [6], 0.659. Also, the composite z-score is 0.632 in the test with Lefty1 and 0.0903 in test [8]. The z-score in [7] is 1.26; in test [9], -1.06 (inactive).

As to `COc1ccc(C(=O)Nc2cccc(CN3C(=O)[C@@]4(O[C@@H](CC(=O)N5CCC[C@H]5CO)[C@H]([Si](C)(C)c5ccc(OC)cc5)[C@H]4C)c4ccccc43)c2)cc1`, the composite z-score in test [1] worked out at 1.39; in test [2], 1.03; in test [3], 0.988; in test [4], 0.875; in [5], 1.08; in test [6], 1.1. Moreover, the composite z-score in the test on Lefty1 was 0.703; in test [8], 0.7. Moreover, the z-score in [7] was 1.53; in test [9], -0.599 (inactive).

On to `O=C1NC(=O)C2C1C=CC(C(O)c1ccc(B(O)O)cc1)N2Nc1ccc(Cl)cc1Cl` (stereo not given), for which the composite z-score in test [1] was 0.207; in [2], -0.213; in test [3] it was 0.265; in test [4] it was 0.824; in test [5], 0.529; in test [6] it was -0.514. The composite z-score in the test on Lefty1 was -0.382; in [8] it was 0.641. The figures for the z-score in test [7] and in test [9] were -0.711 and -0.63 (inactive), respectively.

Regarding `COC(=O)[C@@]1(Cc2ccccc2)[C@H]2c3cc(C(=O)N(C)C)n(Cc4ccc(C(F)(F)F)nc4)c3C[C@H]2CN1C(=O)c1ccccc1`, the composite z-score in [1] was 0.0389; in test [2], 1.29; in [3], 0.74; in test [4] it was 1.01; in test [5], 0.714; in test [6], -0.428. Moreover, the composite z-score in the test with Lefty1 was -0.655; in test [8] it was 0.736. Moreover, the results for the z-score in test [7] and in test [9] were 0.353 and 2.32 (inactive), respectively.

Take `O=C1N(Cc2ccccc2)c2ccccc2C[C@@]12COC(c1ccc(OCCCO)cc1)=N2`: the composite z-score in [1] was 1.55; in test [2], 1.21; in test [3], 0.75; in test [4], 0.785; in [5] it was 1.3; in test [6], 0.326. Further, the composite z-score with Lefty1 was -0.319; in test [8] it was 0.98. Moreover, the z-score in [7] is 0.0331; in test [9] it was -1.92 (inactive).

Regarding `CC(C)N1C(=O)c2ccccc2[C@](C)(C(=O)NCC(F)(F)F)[C@@H]1c1ccc(CO)cc1`, the composite z-score in [1] is -0.851; in test [2], -0.432; in [3], -0.749; in [4], -1.07; in test [5], -1.02; in test [6] it was -0.337. The values for the composite z-score (in the test with Lefty1; in [8]) were -1.5 and 0.594, respectively. The z-score in [7] was 0.607; in test [9], -1.17 (inactive).

The values above are taken from PubChem BioAssay.
